From the supplement of paper PMC10127200
Structures can show the parent of a compound that is named as a salt.

How the values were obtained:
Experiment in all cases: Euclidean distance of Cell Painting phenotypic profile (signed KS, 77 features) to DMSO centroid (dimensionless distance); 5 or 10 uM (library dependent); higher = stronger phenotypic change vs DMSO (phenoactivity)
Conditions in all cases: 48 h
[1] = tested on: 786-O
In short: (§1)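 Stained cells were imaged confocally at 20X with 9 fields per well, after 48 h of exposure to library compounds at 10 or 5 uM (set by library; 0.1% DMSO final). The cells were five cancer lines and a healthy fibroblast line. From the images, Harmony extracted 77 features, each expressed as a signed Kolmogorov-Smirnov statistic relative to same-plate vehicle wells. Phenoactivity is measured as Euclidean distance to the median vehicle profile, using plate-position-corrected, correlation-weighted profiles averaged across replicates at the top dose.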

[2] = tested on: A549
In short: as §1

[3] = tested on: DU145
In short: as §1

[4] = tested on: FB
In short: as §1

[5] = tested on: HEPG2
In short: as §1

[6] = tested on: OVCAR4
In short: as §1

SMILES	Euclidean distance [1]	Euclidean distance [2]	Euclidean distance [3]	Euclidean distance [4]	Euclidean distance [5]	Euclidean distance [6]
CCN(CCCCOC(=O)c1ccc(OC)c(OC)c1)C(C)Cc1ccc(OC)cc1 (configuration not stated) [Mebeverine Hydrochloride]	0.875	1.21	1.06	1.29	0.855	1.91
NC(=O)c1cc[n+](CC2=C(C(=O)O)N3C(=O)[C@@H](NC(=O)[C@@H](c4ccccc4)S(=O)(=O)[O-])[C@H]3SC2)cc1 [Cefsulodin sodium]	1.11	0.966	1.58	1.06	0.633	1.15
CC(C)N(CCC(=O)c1ccc2ccccc2c1)Cc1ccccc1	1.68	1.15	0.815	1.33	0.594	0.928
CC1(C)Cc2c(-c3ccccc3)c(-c3ccc(Cl)cc3)c(CC(=O)O)n2C1 [Licofelone]	0.977	1.12	1.32	1.22	0.815	1.41
CN1C(=O)OC(C)(C)C1=O [Trimethadione]	0.978	1.26	0.732	0.717	0.658	0.721
COC(=O)C1=C(C)NC(C)=C(C(=O)OCC(C)C)C1c1ccccc1[N+](=O)[O-] (configuration not stated) [Nisoldipine]	2.53	0.958	1.95	1.86	2.21	1.43
O=C(CCc1ccc(O)cc1)c1c(O)cc(O)cc1O[C@@H]1O[C@H](CO)[C@@H](O)[C@H](O)[C@H]1O [Phlorizin]	0.911	1.18	0.673	0.849	1.02	0.783
CC(C)CC(N)=O [Isovaleramide]	1.41	1.09	0.731	0.571	1.21	1.81
CC(=O)[C@H]1CC[C@H]2[C@@H]3C=CC4=CC(=O)CC[C@@]4(C)[C@@H]3CC[C@]12C [Dydrogesterone]	0.672	0.859	0.732	1.15	1.01	0.899
C[C@@H]1CCO[C@H]2Cn3cc(C(=O)NCc4ccc(F)cc4F)c(=O)c(O)c3C(=O)N12	1.38	1.81	1.15	1	1.37	1.79
Cc1cc2c(F)c(Oc3ncnn4cc(OC[C@@H](C)O)c(C)c34)ccc2[nH]1	2.22	1.25	1.36	1.71	1.24	1.6
CN[C@@H](C)C(=O)N[C@H](C(=O)N1CCC[C@H]1C(=O)Nc1snnc1-c1ccccc1)C1CCCCC1	0.872	1.58	0.883	1.38	0.88	3.41
O=C(O)CCn1c2c(c3ccccc31)C[C@H](NS(=O)(=O)c1ccc(F)cc1)CC2 [Ramatroban]	0.593	0.487	0.969	0.538	1.42	0.778
Cc1cc2ncc(C(=O)NCC(C)(C)NCC(=O)N3CCC[C@H]3C#N)cn2n1 [Anagliptin]	1.08	1.14	1.17	1.29	0.393	1.17
CC(C)[C@H]1CC[C@H](C(=O)N[C@H](Cc2ccccc2)C(=O)O)CC1 [Nateglinide]	2.04	1.19	1.17	0.97	0.589	1.71
COC(=O)C1=C(C)NC(C)=C(C(=O)OC)C1c1ccccc1[N+](=O)[O-] [Nifedipine]	1.37	0.783	0.776	1.11	1.58	
CC(C)N1CCN(Cc2cnc(-c3cc(-c4cccc5[nH]ccc45)cc4[nH]ncc34)o2)CC1	3.29	3.89	3.41	3.33	3.14	3.89
COC(=O)Nc1nc2cc([S+]([O-])c3ccccc3)ccc2[nH]1 (configuration not stated) [Oxfendazole]	1.09	0.692	1.08	0.801	1.42	1.12
C=C[C@H]1CN2CC[C@H]1C[C@@H]2[C@@H](O)c1ccnc2ccc(OC)cc12 [Quinidine sulfate]	0.69	0.88	1.08	0.954	0.831	
CC(C)c1nc(CN(C)C(=O)N[C@H](C(=O)N[C@@H](Cc2ccccc2)C[C@H](O)[C@H](Cc2ccccc2)NC(=O)OCc2cncs2)C(C)C)cs1 [Ritonavir]	1.49	1.26	1.08	1.35	1.58	1.77
CC[C@@H](CO)NCCN[C@@H](CC)CO [Ethambutol 2HCl]	1.58	0.663	1.06	0.73	0.465	1.38
CNCC[C@H](Oc1cccc2ccccc12)c1cccs1 [Duloxetine HCl]	1.15	1.43	1.55	1.48	2.34	1.46
Oc1ccc(O)cc1 [Hydroquinone]	1.49	1.06	1.21	1.36	1.04	1.09

SMILES	Euclidean distance [1]	Euclidean distance [2]	Euclidean distance [3]	Euclidean distance [4]	Euclidean distance [5]	Euclidean distance [6]
O=C(O)c1cccnc1Nc1cccc(C(F)(F)F)c1 [Niflumic acid]	0.923	1.01	1.02	1.24	1.19	1.26
COC(=O)N[C@H](C(=O)N1CCC[C@H]1c1nc(-c2ccc3c(c2)O[C@@H](c2ccccc2)n2c-3cc3cc(-c4c[nH]c([C@@H]5CCCN5C(=O)[C@@H](NC(=O)OC)C(C)C)n4)ccc32)c[nH]1)C(C)C [Elbasvir]	2.17	1.94	1.26	1.97	1.04	1.58
NC(=O)N1c2ccccc2C=Cc2ccccc21 [Carbamazepine]	1.69	0.483	1.26	0.984	1.28	1.59
CC(=O)O[C@]1(C(C)=O)CC[C@H]2[C@@H]3C=C(Cl)C4=CC(=O)[C@@H]5C[C@@H]5[C@]4(C)[C@H]3CC[C@@]21C [Cyproterone Acetate]	1.3	0.841	0.95	0.862	1.95	0.974
CCOc1ccc(Cc2cc([C@@H]3O[C@H](CO)[C@@H](O)[C@H](O)[C@H]3O)ccc2Cl)cc1 [Dapagliflozin]	1.1	1.19	1.1	1.39	0.432	1.01
C#CCN(C)CCCOc1ccc(Cl)cc1Cl [Clorgyline HCl]	0.821	0.714	0.727	1.14	0.806	0.745
COc1ccc(-c2nc(N3CCOCC3)c3sc(CN(C)c4ncc(C(=O)NO)cn4)cc3n2)cn1	3.46	4.27	4.25	3.52	4.2	3.25
C[C@H](CCC(=O)NCCS(=O)(=O)O)[C@H]1CC[C@H]2[C@@H]3[C@@H](O)C[C@@H]4C[C@H](O)CC[C@]4(C)[C@H]3CC[C@]12C [Tauroursodeoxycholic Acid (TUDCA)]	0.663	1.8	0.772	1.04	0.686	1.23
O=C(O)COCCN1CCN(C(c2ccccc2)c2ccc(Cl)cc2)CC1 (configuration not stated) [Cetirizine DiHCl]	1.09	0.92	1.29	1.32	0.618	1.47
COc1ccc(CCN(C)CCCC(C#N)(c2ccc(OC)c(OC)c2)C(C)C)cc1OC (configuration not stated) [Verapamil HCl]	0.99	0.567	0.723	1.41	0.719	
COc1ccc2cccc(CCNC(C)=O)c2c1 [Agomelatine]	0.998	0.774	0.825	0.747	0.603	0.58
CCCCCCc1ccc(O)cc1O [Hexylresorcinol]	1.35	0.943	0.978	0.936	1.32	1.16
Cc1ccc(S(=O)(=O)NC(=O)NN2CC3CCCC3C2)cc1 (configuration not stated) [Gliclazide]	1.36	0.771	1.24	1.14	1.07	1.65
CC(C)(Oc1ccc(C(=O)c2ccc(Cl)cc2)cc1)C(=O)O [Choline Fenofibrate]	0.954	0.724	0.985	1.28	0.32	0.848
N=C(N)NC(=O)Cc1c(Cl)cccc1Cl [Guanfacine Hydrochloride]	1.58	0.941	1.05	1.09	0.41	0.929
CO[C@H]1CC[C@H](N2C(=O)CNc3ncc(-c4ccc(C(C)(C)O)nc4)nc32)CC1	3.2	3.38	2.56	3.76	2.34	3
Cc1cn(-c2cc(NC(=O)c3ccc(C)c(Nc4nccc(-c5cccnc5)n4)c3)cc(C(F)(F)F)c2)cn1 [Nilotinib (AMN-107)]	2.33	3.94	3.46	2.13	1.09	1.8
c1cnc(N2CCN(Cc3ccc4c(c3)OCO4)CC2)nc1 [Piribedil]	1.19	0.769	1.21	1.05	0.645	0.899
Cc1c(C(N)=O)cc([N+](=O)[O-])cc1[N+](=O)[O-] [Dinitolmide]	0.913	1.4	0.756	0.814	0.831	1.38
COc1ccc2cc3[n+](cc2c1OC)CCc1cc2c(cc1-3)OCO2 [Berberine HCl]	0.872	1.5	0.626	0.96	1.8	0.946
C[C@]12CC[C@@H]3c4ccc(O)cc4CC[C@H]3[C@@H]1CCC2=O [Estrone]	0.82	0.907	0.761	1.21	0.472	0.764
CNCCC=C1c2ccccc2CCc2ccccc21 [Nortriptyline hydrochloride]	1.69	1.13	1.37	1.82	1.8	1.69
